In PubChem BioAssay (Tox21) one finds Potency data, which are given here for 40 compounds.

“And” between values parts separate entries of the source, which are not always exact repeats. Equal values may be shown once. Results filed as inconclusive are left out. Where a call stands in place of a potency, no number is given. A structure can be active in one record and inactive in another. The source made the active and inactive calls. The call rests on the fitted dose curve; in most records, active means well fitted cell-killing curve with a large enough effect in the repeat runs; inconclusive means weak or mixed curves, or effect the other way; inactive means no such curve, though single readings can be large or run the other way.
Potency means the concentration at half of the fitted maximal effect.

The assay in a line: qHTS assay for identifying genotoxic compounds that show differential cytotoxicity against isogenic chicken DT40 cell lines with known DNA damage response pathways - Rev3 mutant cell line (AID 743014). Further: nearly all actives have a fitted effect of over 55% in size. As to conditions: chicken DT40 Rev3-/- viability, CellTiter-Glo, 40 h; series mostly up to 68.4 µM. The source says: National Center for Advancing Translational Sciences [NCATS]
NIH Chemical Genomics Center [NCGC]
U.S. Environmental Protection Agency [EPA]
National Institutes of Environmental Health Sciences [NIEHS]
National Toxicology Program [NTP]
U.S. Food and Drug Administration [FDA]
DNA repair pathways play a critical role in cellular homeostasis by repairing DNA damage induced by endogenous processes and xenobiotics. Isogenic chicken DT40 cell lines deficient in different DNA repair pathways can be used to identify genotoxic compounds and aid in characterizing the nature of the DNA damage induced. Two DNA repair-deficient cell lines with disrupted genes, Rad54/Ku70 or Rev3, were used to screen the Tox21 10K compound library. Possible genotoxicity was based on the presence of a significant increase in cytotoxicity in one or more of the DNA repair-deficient cell lines compared to that observed in the parental DNA repair-proficient cell line. CellTiter Glo viability assay (Promega, Madison, WI) was used to measure cell viability in these cells after compound treatment. This assay includes the data from the Rev3 mutant cell line.
Tox21 Assay Protocol Summary:
300 DT40 mutant cells in 5 uL/well were dispensed into white, solid-bottom 1536-well plates using a Multidrop Combi (ThermoFisher Scientific, Waltham, MA) dispenser. After the assay plates were incubated at 37 C/5% CO2 for approximately 0.5 hour, 23 nL of compounds dissolved in DMSO, positive controls or DMSO only was transferred into the assay plate by a pintool work station (Kalypsys, San Diego, CA). The assay plates were incubated at 37 C/5% CO2 for 40 hours. After 5 uL per well of CellTiter-Glo reagent was added into each well of the assay plates, the plates were incubated for 30 min at room temperature and the luminescence intensity of the plates was measured using a ViewLux (PerkinElmer, Shelton, CT) plate reader.
In general terms: qHTS replaces the single test concentration by a dilution series.
`COCC(C)O` (stereo not given): the Potency result was “inactive”.

In the case of `Oc1ccc(OCc2ccccc2)cc1`, the Potency was 2.85 µM (active) and 5.33 µM (active).

For `CCCCCCC(C)(C)S`, the Potency entry is “inactive”.

With `CC(C)NCC(O)COc1cccc2ccccc12` (stereo not given), the Potency is 61.8 µM (active) and inactive.

As to `O=C1N=C(O)CN1/N=C/c1ccc(-c2ccc([N+](=O)[O-])cc2)o1`, the Potency entry was “inactive and 68.6 µM (active)”.

With `CCCCOCCO`, the Potency result was “inactive”.

As for `CC1=CC[C@H]2C[C@@H]1C2(C)C`, the Potency result is “inactive”.

Consider `CCCCC(CC)C(=O)OCCOCCOCCOC(=O)C(CC)CCCC` (stereo not given), for which the Potency entry is “inactive and 19.3 µM (active)”.

With `ClC1=C(Cl)C(Cl)(Cl)C(Cl)=C1Cl`, the Potency entry is “inactive and 864 nM (active)”.

`OCC#CCO`: the Potency entry is “inactive and 54.5 µM (active)”.

Consider `C=C1CC[C@H](O)CC1=C/C=C1\CCC[C@]2(C)[C@@H]([C@H](C)/C=C/[C@H](C)C(C)C)CC[C@@H]12`, for which the Potency was 12.1 µM (active) and 24.3 µM (active).

On to `CC(C)Cc1ccccc1`, for which the Potency entry was “inactive”.

As for `O=C(Oc1ccccc1)c1ccc(O)cc1`, the Potency result was “inactive”.

As to `CCc1ccccc1O`, the Potency result was “inactive”.

Take `CC1(C)CC(N=C=O)CC(C)(CN=C=O)C1` (stereo not given): the Potency result is “inactive”.

For the compound `CC1(C)O[C@@H]2C[C@H]3[C@@H]4C[C@H](F)C5=CC(=O)CC[C@]5(C)[C@H]4[C@@H](O)C[C@]3(C)[C@]2(C(=O)CO)O1`, the Potency entry is “inactive”.

For the compound `OC[C@@H](O)[C@H](O)[C@H](O)[C@@H](O)CO`, the Potency result was “inactive”.

For `CCOC(=O)/C=C\C(=O)OCC`, the Potency entry is “inactive”.

Regarding `CN(C)c1cccc(O)c1`, the Potency entry is “inactive”.

Regarding `C=C(C)C(=O)OCCCCCC`, the Potency result is “inactive”.

As to `Oc1ccc2ccccc2c1`, the Potency entry was “inactive”.

In the case of `O=C(O)c1cc(-c2ccccc2)nc2ccccc12`, the Potency entry is “inactive”.

`Clc1ccc(Cl)c(Cl)c1Cl`: the Potency result was “inactive”.

With `C=C(C#N)C(=O)OCC`, the Potency entry is “inactive and 43.3 µM (active)”.

As to `CC(=O)CCc1ccccc1`, the Potency entry was “inactive”.

For `CC(C)(C)C1CCC(O)CC1` (stereo not given), the Potency result is “inactive”.

`CC(C)(N=C=O)c1cccc(C(C)(C)N=C=O)c1`: the Potency result was “inactive”.

`CC1=C(/C=C/C(C)=C/C=C/C(C)=C/CO)C(C)(C)CCC1`: the Potency was 55.1 µM (active) and 36.2 µM (active).

On to `CS(=O)(=O)c1ccc([C@@H](O)[C@@H](CO)NC(=O)C(Cl)Cl)cc1`, for which the Potency was 7.17 µM (active) and 4.38 µM (active).

Consider `O=S(=O)(O)c1cc(S(=O)(=O)O)c2c(N=Nc3ccccc3)c(O)ccc2c1`, for which the Potency result is “inactive”.

For the compound `O=C1O[C@H](CO)[C@@H](O)[C@H](O)[C@H]1O`, the Potency result was “inactive”.

Turning to `Clc1cc(Cl)c(Cl)cc1Cl`, the Potency result is “inactive”.

Take `CC1CC(OC(=O)c2ccccc2O)CC(C)(C)C1` (stereo not given): the Potency entry is “inactive”.

Take `CCC(=O)O`: the Potency entry is “inactive”.

For `COC(=O)c1ccc(C(=O)OC)cc1`, the Potency entry is “inactive”.

`Cc1ccc(C(=O)O)o1`: the Potency result is “inactive”.

Turning to `CCCCCCCCCCCCN`, the Potency entry is “inactive and 21.7 µM (active)”.

As to `Cc1cc(=O)[nH]c(C(C)C)n1`, the Potency result was “inactive”.

For the compound `Nc1nc2ncc(CNc3ccc(C(=O)N[C@@H](CCC(=O)O)C(=O)O)cc3)nc2c(=O)[nH]1`, the Potency result is “inactive”.

Consider `CCCCCCOC(C)=O`, for which the Potency is 54.5 µM (active).
